The full list was thinned out, with hits kept by preference.
NS1 function inh – inhibitors of influenza NS1 protein function | Potency, µM (series often up to 46.1 µM), for the others: top-dose activity, positive = more growth | actives 0.4% (n = 270,000); calls by dose curve; note: potency is the fitted concentration of half-maximal effect; actives are rising curves; nearly all actives have a fitted effect of over 50% in size
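Growth recovery, yeast-based: influenza A NS1 expressed in S. cerevisiae causes slow growth, and suppressors are detected by OD600. The parent strain without NS1 is used as positive control.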
Cycloheximide cs – affects cycloheximide protein synthesis inhibition readout, counter-screen; max response, %; actives 12% (n = 300,000); cell reporter, cycloheximide protein synthesis inhibition counterscreen; in the data active = max response mostly above about 13%, no sharp cut-off; inactive = mostly below about 14%; note: read at 38.3 µM for the half of the compounds with a filed dose; 0% is about no effect
AmpC no deterg – inhibitors of E. coli AmpC beta-lactamase without detergent; actives 0.52% (n = 330,000); Potency, µM (doses to about 57.1 µM), inactives show top-dose activity change, negative = inhibition, hits mostly inhibitors; AmpC nitrocefin hydrolysis, absorbance 480 nm, 0.0001% Triton; AID 485341; P00811;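 note: potency is the fitted concentration of half-maximal effect; plate controls were no compound for no effect and no enzyme for full effect; nearly all actives have a fitted effect of over 20% in size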
Target sequence (P00811 whole entry, looked up): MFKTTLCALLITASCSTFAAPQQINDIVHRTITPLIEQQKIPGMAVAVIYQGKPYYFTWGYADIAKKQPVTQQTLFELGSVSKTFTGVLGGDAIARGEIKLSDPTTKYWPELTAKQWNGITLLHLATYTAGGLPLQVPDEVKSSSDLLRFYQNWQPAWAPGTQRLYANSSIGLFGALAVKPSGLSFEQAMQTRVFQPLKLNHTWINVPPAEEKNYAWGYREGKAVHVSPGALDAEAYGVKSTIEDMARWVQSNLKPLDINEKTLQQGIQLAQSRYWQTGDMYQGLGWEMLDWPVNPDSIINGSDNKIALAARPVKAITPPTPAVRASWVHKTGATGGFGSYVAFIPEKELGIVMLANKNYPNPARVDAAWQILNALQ
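20 mM phosphate pH 7.0 + 0.01% (detergent screen) or 0.0001% Triton X-100; 5.3 nM AmpC reagent; cpd preinc 15 min RT; nitrocefin (800 uM stock) to start; A480 q20 s × 4 min; Activity was normalised to no-enzyme and no-compound control wells.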
Shiga toxin inh – inhibitors of Shiga toxin in Vero cells. Vero cells, Shiga toxin protein synthesis inhibition reporter. actives 9.2% (n = 290,000). AID 2315. inhibition, % at 38.7 µM; in the data active = inhibition mostly above about 28%, no sharp cut-off; inactive = mostly below about 43%; note: 0% is about no effect
AmpC detergent – inhibitors of E. coli AmpC beta-lactamase with detergent; P00811; AmpC hydrolysis of nitrocefin, absorbance 480 nm, 0.01% Triton; Potency, µM (doses to about 114 µM), inactives show at the highest dose activity change, negative = inhibition, most hits filed as inhibitors; actives 0.041% (n = 370,000);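 note: potency is the fitted concentration of half-maximal effect; 0% = no-compound wells and -100% = no-enzyme wells; nearly all actives have a fitted effect of over 25% in size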
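20 mM phosphate pH 7.0 + 0.01% (detergent screen) or 0.0001% Triton X-100; 5.3 nM AmpC reagent; cpd preinc 15 min RT; nitrocefin (800 uM stock) to start; A480 q20 s × 4 min; Activity was normalised to no-enzyme and no-compound control wells.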
Starred values were filed as active, the others as inactive; i = inactive; ? = inconclusive; . = not tested or not shown; + = active, no number; [ ] = dose if it differs, or a comment. Unless noted, calls come from the whole dose curve; as a rule, active = well fitted curve in the direction sought with a large enough effect; inconclusive = small, poorly fitted or top-dose-only effect, or another doubt; inactive = no such curve, though single readings can be large; an effect the other way counts as inactive or inconclusive.

SMILES	NS1 function inh	Cycloheximide cs	AmpC no deterg	Shiga toxin inh	AmpC detergent
Cc1ccccc1-c1cc(=O)c2ccccc2o1	.	.	-20%	.	.
CCCCn1c(=N)n(CC(=O)c2ccc(OC)cc2)c2ccccc21	-1%	-2	-1%	-9	4%
COc1ccc(NC(=O)CN2C(=O)C(c3ccc(C)cc3)=NC23CCCCCC3)cc1Cl	.	.	.	.	11%
COCCSc1ncnc2c1oc1nc3c(cc12)COC(C)(C)C3	0%	23*	50%	30	-6%
CCCc1ccc(-c2cc(C(=O)NN3CCOCC3)c3ccccc3n2)cc1	-5%	20*	173%	54	-5%
CC(C)Sc1ncnc2c1oc1ccccc12	-15%	32*	-2%	85*	-2%
CNC(=S)SCCOc1ccccc1	1%	21*	-7%	101*	-2%
COc1ccccc1/C=C/C(=O)Nc1ccc2c(c1)OCCO2	-49%	56*	-35%	99*	-4%
CS(=O)(=O)Nc1ccccc1C(=O)OCc1cc(=O)n2nc(C3CCCCC3)sc2n1	.	.	.	.	-6%
O=C(NCc1ccc2c(c1)OCO2)Nc1ccc(Cl)cc1	5%	25*	-37%	24	7%
CCOC(=O)c1cc(C#N)c(SCC(N)=O)[nH]c1=O	2%	-3	-5%	-3	1%
Cc1ccc2[nH]c(=O)c(C(c3nnnn3CC3CCCO3)N3CCOCC3)cc2c1 (stereo not drawn)	-2%	-8	-20%	55	-19%
COc1ccc(-n2c(C)nn(CCOc3ccccc3)c2=O)cc1	0%	28*	-3%[2.29 µM]	58*	-3%
Cc1ccc(OCc2cc(C(=O)NCc3cc(F)ccc3C)no2)cn1	-26%	22*	18%	28*	?
Cc1ccc(O)c(N/C=C/C(=O)c2ccc(F)cc2)c1	-32%	43*	-42%	129*	5%
N#CCN1CCN(CC(=O)Nc2ccc(OCc3ccccc3)cc2)CC1	-16%	23*	67%	-22	-8%
CC(OC(=O)c1ccccc1NCCO)C(=O)NC1CCCCC1C (stereo not drawn)	.	.	-7%	.	?
Cc1ccc2nc(CCc3nc4ccc(C)cc4[nH]3)[nH]c2c1	-7%	-2	-19%	-6	-14%
Cc1ccc(CNC(=O)c2nn(C)c(C)c2[N+](=O)[O-])cc1	9%	-3	-9%	-3	-9%
N#CC1=C(N)NC(SCC(=O)c2ccccc2)=C(C#N)C12CCCC2	3%	40*	-30%	67*	0%
CN1CCN(C(=O)c2cc(COc3c(F)cccc3F)on2)CC1c1ccccc1 (stereo not drawn)	-2%	-2	174%	3	2%
CC1CCN(c2nc3ccccc3nc2SCC(=O)Nc2ccccc2C(C)C)CC1	.	.	.	.	28%
CC(C)Oc1ccc(N2C(=O)c3ccccc3C2=O)cc1	2%	18*	-10%	35	5%
Cc1ccc(NC(=O)NNC(=O)c2cccs2)cc1	0%	17*	-8%	38*	?
COc1ccc(NC(=O)CC2C(=O)N(c3ccc(OC)cc3)C(=S)N2NC(=O)c2cccc(F)c2)cc1 (stereo not drawn)	9%	3	-17%	18	?
SMILES	NS1 function inh	Cycloheximide cs	AmpC no deterg	Shiga toxin inh	AmpC detergent
Cc1ccc(OCc2cc(=O)n3cc(C)sc3n2)c(C)c1	.	.	.	.	0%
COc1ccc(C(=O)Nc2cccc3ccccc23)cc1	2%	21*	-26%	32	?
COc1ccc(C(C)NC(=O)c2ccc([N+](=O)[O-])cc2)cc1OC (stereo not drawn)	-19%	-2	-6%	-5	3%
Oc1ccccc1/C=N/Nc1cc(N2CCCC2)nc(N2CCCC2)n1	-25%	12*	-27%	30	1%
COc1cc(OC)nc(Oc2cc(/C=N/O)ccc2OC)n1	.	6	3%	-7	0%
CCOc1cc(/C=N/n2cnnc2)ccc1O	0%	-2	-6%	-3	2%
CCC(NC(=O)c1cc(COc2ccc(Cl)cc2OC)on1)c1ccncc1 (stereo not drawn)	-23%	38*	79%	76*	4%
CCCc1ccc(-c2cc(C(=O)Nc3ccc([N+](=O)[O-])cn3)c3ccccc3n2)cc1	-2%	21*	-20%	17*	4%
Cc1ccc(NC(=O)CCS(=O)(=O)c2cc(Br)cc3c2N(C(=O)C2CC2)CC3)cc1	.	.	.	.	15%
Cc1ccc(NC(=O)c2sc3nc4n(c(=O)c3c2C)CCCCC4)c(Br)c1	.	.	.	.	1%
Cc1ccc(C(=O)NC(=S)Nc2cccc3nsnc23)cc1	-3%	-2	-20%	-22	-3%
COc1ccc2nc(NC(=O)c3c(C)noc3C)sc2c1	.	.	-18%	.	-4%
Cc1nc2cc(NS(=O)(=O)c3ccccc3F)ccc2s1	-4%	4	-3%	9	8%
Nc1ccc(-c2nc3ccc([N+](=O)[O-])cc3[nH]2)cc1	8%	63*	-25%	52	-3%
Cc1c(OC(=O)N(C)C)ccc2c1O/C(=C\c1ccco1)C2=O	-7%	47*	21%	91*	5%
CC(=O)c1ccc(OCc2cc(C(=O)N3CC4C[C@@H]5CC3C[C@H](C4)C5)no2)cc1	-17%	47*	71%	84*	-14%
COc1ccc(C(=O)Nc2ccc(NC(=O)Cc3ccccc3)cn2)cc1	10%	20*	-20%	31	1%
CCc1ccc(Nc2nc(-c3cc4cccc(OC)c4oc3=O)c(CC)s2)cc1	.	.	.	.	-7%
C[C@]12CC[C@@H]3c4ccc(O)cc4CC[C@H]3[C@@H]1CC[C@H]2O	.	8	.	1	.
CC(C)(C)OC(=O)C[C@H]1C/C=C\C[C@@H](CC(=O)N[C@H](CO)Cc2ccccc2)C(=O)NC[C@H](c2ccccc2)OC1=O	.	.	256%	.	.
COc1ccc(N2C(=O)c3ccccc3C2=O)cc1	-5%	19*	-9%	55*	2%
Cc1ccc(NCCC(=O)c2ccccc2)cc1Cl	-1%	15*	-24%	43*	-5%
Cc1cccc(C)c1NC(=O)COC(=O)c1ccc([N+](=O)[O-])o1	-1%	-4	-17%	-5	2%
COc1ccc(NC(=O)c2ccc(-c3cccc(Cl)c3C)o2)cc1	.	.	.	.	-2%
COCCCNC(=O)Cn1c(=O)n(-c2ccc(C)cc2)c(=O)c2c1c1cc(C)ccc1n2C	.	.	.	.	19%
COc1ccc(OCC(=O)Nc2cccc(OC)c2)cc1	-49%	42*	-21%	103*	?
COc1ccc(S(=O)(=O)Nc2c(O)c3ccccc3oc2=O)cc1	3%	15*	-17%	69*	5%
